Compound activity from PubChem BioAssay.
PfGluPho inh – PfG6PD (Plasmodium falciparum) enzyme inhibition; PfGluPho enzyme, NADPH resazurin-diaphorase fluorescence; inhibition, % at 20 µM; actives 0.78% (n = 350,000); AID 504690;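 active means inhibition reaching at least a set limit at 20 µM in the primary screen, cut at about 59% in these data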;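 further: 0% = DMSO wells with substrate and 100% = DMSO wells lacking glucose-6-phosphate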
TAG inh – inhibitors of triacylglycerol accumulation | H9c2 cells, Nile Red lipid (TAG) fluorescence; cells loaded with 200 µM oleic acid | actives 0.66% (n = 230,000) | inhibition, % at 12.5 µM;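 active means pattern-corrected inhibition of lipid staining of at least 50% with the nuclear-stain viability signal not falling by more than 50%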;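 further: 0% = DMSO wells and 100% = triacsin C control wells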
APOBEC3G inh – APOBEC3G (human) deaminase inhibition; Q9HC16; recombinant A3G, ssDNA deamination FAM/TAMRA fluorescence; inhibition, % at 20 µM; actives 0.28% (n = 330,000); AID 493012;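 active means inhibition of at least 40% at 20 µM, with no more than 30% in the related APOBEC3A deaminase screen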;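 further: plate controls were DMSO wells with A3G for no effect and wells lacking A3G enzyme for full effect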
Target sequence (Q9HC16 whole entry, looked up): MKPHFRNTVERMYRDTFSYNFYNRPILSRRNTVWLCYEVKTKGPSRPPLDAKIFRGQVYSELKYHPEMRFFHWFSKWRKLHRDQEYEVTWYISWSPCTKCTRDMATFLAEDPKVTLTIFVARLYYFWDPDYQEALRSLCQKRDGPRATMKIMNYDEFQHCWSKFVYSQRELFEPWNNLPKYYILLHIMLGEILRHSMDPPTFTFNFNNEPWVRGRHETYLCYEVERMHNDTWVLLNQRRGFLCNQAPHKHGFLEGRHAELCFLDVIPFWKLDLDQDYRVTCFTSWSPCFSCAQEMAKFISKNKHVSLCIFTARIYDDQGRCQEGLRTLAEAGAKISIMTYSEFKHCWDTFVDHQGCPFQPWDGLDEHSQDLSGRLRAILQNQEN
A3A deaminase – inhibitors of human APOBEC3A DNA deaminase. P31941. recombinant A3A, FAM/TAMRA ssDNA deamination fluorescence. inhibition, % at 20 µM. actives 0.41% (n = 330,000). AID 493011;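 active means at least 40% inhibition at 20 µM here, with at most 30% in a related deaminase screen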;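 further: plate controls were A3A with DMSO for no effect and wells lacking A3A enzyme for full effect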
Target sequence (P31941 whole entry, looked up): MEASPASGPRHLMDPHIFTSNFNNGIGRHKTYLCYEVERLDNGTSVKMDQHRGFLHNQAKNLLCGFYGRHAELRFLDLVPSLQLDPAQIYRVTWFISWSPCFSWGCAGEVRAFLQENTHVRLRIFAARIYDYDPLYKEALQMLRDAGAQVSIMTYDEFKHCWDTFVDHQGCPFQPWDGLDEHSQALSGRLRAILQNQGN
NadD inh – blocks S. aureus nicotinate mononucleotide adenylyltransferase; actives 0.78% (n = 360,000); purified NadD enzyme, colorimetric absorbance read-out; inhibition, % at 20 µM; in the data active means inhibition above about 26%
Cardio protect – protects H9c2 cardiomyocytes from peroxide injury. H2O2 injury protection, ATPLite, 2 h. protection from H2O2 cell death, % at 20 µM. actives 0.63% (n = 360,000). AID 588492;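 active means compounds giving at least 50% protection of heart cells from peroxide-induced death in the single-dose screen, raw or plate-pattern-corrected value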;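 further: 0% = DMSO wells with peroxide and 100% = DMSO wells without peroxide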
* marks the source's active call; other numbers are inactive results; x = no result given. This is a sample that favours compounds with a hit; in the whole collection about 2.9% have one here.

SMILES	PfGluPho inh	TAG inh	APOBEC3G inh	A3A deaminase	NadD inh	Cardio protect
O=C(NC(c1ccc(Cl)cc1)c1cc(Cl)c2cccnc2c1O)c1cccnc1 (stereo not drawn)	-1	x	x	x	47*	37
Cc1ncc(CO)c2c1Oc1nc(-c3ccccc3)nc(SCC(=O)N3CCCCC3)c1C2	3	x	-10	-5	-2	74*
CCCC(=O)Nc1ccc2oc(-c3cccnc3)nc2c1	-10	13	-4	-3	-5	0
Cc1c(NC(=O)COC(=O)c2cc(-c3ccc(-c4ccccc4)cc3)nc3ccccc23)c(=O)n(-c2ccccc2)n1C	-5	-3	x	x	50*	-16
COCCOC(=O)N/C=C\c1nc2ccccc2c(=O)[nH]1	-5	x	-2	-2	2	65*
CC1Cc2ccccc2N1C(=S)NC(=O)c1cccc(Br)c1 (stereo not drawn)	-12	x	-7	2	3	69*
C=C[C@](C)(CC[C@@]1(C)C(C)CC(OC2OC(C)C(OC3OC(COC(C)=O)C(O)C(O)C3O)C(O)C2O)[C@@]2(C)C(C)=CCCC12)OC1OC(C)C(O[C@@H]2O[C@@H](C)C(O)C(O)[C@H]2O)C(O)C1O (stereo partly drawn)	-13	5	-5	-4	-10	12
CCOC(=O)c1sc(=S)n(C)c1NC(=O)c1ccc(C(C)(C)C)cc1	18	3	0	-4	-2	-16
Cn1nc(C(=O)Nc2nc(-c3ccccn3)cs2)c2ccccc2c1=O	58	9	2	1	7	55*
S=c1[nH]c2ccc3ccccc3c2[nH]1	-1	x	6	38	3	4
O=C(OCc1nc2ccsc2c(=O)[nH]1)c1ccc(Cl)nc1	11	-14	-6	-2	-1	6
CC(=O)N1CCN(c2ccccc2NC(=O)c2ccc(-c3cccc([N+](=O)[O-])c3)o2)CC1	1	18	-5	-8	5	79*
CC(=O)Nc1ccc(CNc2nc(NC(C)C)nc3cc(-c4ccccc4)sc23)cc1	x	23	x	x	22	-28
COc1ccc(N2CC(C(=O)NCc3n[nH]c(=O)c4ccccc34)CC2=O)cc1 (stereo not drawn)	6	-10	-3	1	-6	65*
Oc1ccc2oc3c(c2c1/C=N/n1cnnc1)CCCC3	12	x	-7	-6	2	60*
Cc1ccc2c(c1)-n1c(nc3ccccc3c1=O)C(Cc1ccc(O)cc1)NC2=O (stereo not drawn)	x	x	3	1	x	x
CN(CC(=O)Nc1ccccc1Br)C(=O)c1cccnc1Nc1cccc(C(F)(F)F)c1	20	15	2	-5	0	-6
Cc1c(Cl)c([N+](=O)[O-])nn1CC(=O)Nc1ccc2c(c1)OCO2	-3	x	-4	-2	-4	3
O=C(O)c1cc(Nc2cc(Cl)c3nonc3c2[N+](=O)[O-])ccc1O	20	x	1	-1	-3	12
COC(=O)c1c(NC(=O)C(=O)N2CCCC2)sc2c1CC(C)(C)OC2	-5	x	0	-2	0	15
COCCn1c(/C=C/c2ccccc2)nc2ccccc21	44	0	-5	2	0	-23
O=C(Nc1ccn(CCCN2CCN(Cc3ccc(F)cc3)CC2)c(=O)n1)OCc1ccccc1	9	-10	x	x	6	-4
CCN(CC)CCn1c2c(c(SCC(=O)Nc3cccc(C(C)=O)c3)nc1=O)CCCC2	-10	18	8	3	-3	75*
Cc1c(N=Cc2c(O)n(C)c(=O)c3ccccc23)c(=O)n(-c2ccccc2)n1C	-4	x	-4	-12	-6	32
O=C(C[C@H]1C[C@H](C(=O)N2CCOCC2)[C@@]2(CCC3CCCC3)c3[nH]c4cc(-c5ccco5)ccc4c3CCN2C1=O)NCCN1CCOCC1	27	21	0	0	6	5
SMILES	PfGluPho inh	TAG inh	APOBEC3G inh	A3A deaminase	NadD inh	Cardio protect
O=c1c(CO)cc(CO)cc(CO)c1O	-8	-3	-2	0	4	-4
O=C(CNC(=O)c1[nH]cnc1C(=O)NC(c1ccccc1)c1ccccc1)OCc1ccccc1	20	-13	-8	-5	7	58*
O=[N+]([O-])c1ccc(NC2CCN(Cc3ccccc3)CC2)c([N+](=O)[O-])c1	-8	0	0	-5	2	-3
CCCCN(C)C(=O)CCCCn1c(=O)[nH]c2cc(OCC)c(OCC)cc2c1=O	1	51*	5	-2	-4	10
Cc1cc(C)c(S(=O)(=O)Nc2ccc(O)cc2)cc1C	33	x	-2	-1	2	-7
CCCn1c(NC(=O)c2cccc(S(=O)(=O)N3CCCC3)c2)nc2ccccc21	23	x	-8	-1	6	99*
CCOc1cc2[nH]c(=O)n(CCCCCC(=O)NCc3ccco3)c(=O)c2cc1OCC	-10	4	-9	0	-6	2
COC1=C/C(=C/c2c(N)n3nc(-c4ccc(C)cc4)sc3nc2=O)C=CC1=O	-15	-2	x	x	35*	-3
COc1cccc(C=Nc2cccc3c(=O)[nH][nH]c(=O)c23)c1O	0	4	-2	-1	2	-27
CC1=NN(c2nc(-c3ccc(C)cc3)cs2)C(=O)C1N=Nc1ccc2ccccc2c1 (stereo not drawn)	-14	36	3	0	44*	8
COCCCNC(=O)/C(C#N)=C/c1c(N2CCN(c3ccccc3)CC2)nc2ccccn2c1=O	-1	x	-4	1	1	18
O=C(O)c1ccc(-c2nc(-c3ccccc3)c(-c3cccs3)[nH]2)cc1	15	6	-4	1	-6	2
N#Cc1c(N)n(CCCN2CCOCC2)c2nc3ccccc3nc12	1	12	1	0	8	-6
O=C(CN1CCOCC1)Nc1ccc(OC(F)(F)F)cc1	5	x	0	-6	-3	1
CSC(=Nc1ccccc1)N=C(SCc1ccccc1)N(C)C	49	121	x	x	1	-20
CCCCC(=O)Nc1ccccc1C(C)C	x	x	0	3	x	x
COc1cc(Br)cc(/C=N/NC(=O)Cc2ccc(C(F)(F)F)cc2[N+](=O)[O-])c1O	-23	x	-4	-3	39*	34
CC1=C(CC[C@@H](C)CO)OC2CC3C4CCC5CC(O)CCC5(C)C4CC(=O)C3(C)C12 (stereo partly drawn)	4	x	-1	0	-1	50*
O=C(Cn1[nH]c(=O)c2ccccc2c1=O)NC1CCCCCC1	7	x	-7	-1	0	78*
Cc1cc(/C=C2\SC(=Nc3ccc(F)cc3)NC2=O)c(C)n1-c1ccc(S(N)(=O)=O)cc1	20	30	-7	-6	65*	-8
COc1ccc(NC(=O)/C(Cl)=C(/Cl)S(=O)Cc2ccccc2)cn1 (stereo not drawn)	40	96*	-6	0	-2	-33
O=C(COC(=O)CCc1nc2ccccc2c(=O)[nH]1)NCc1ccc(F)cc1	-10	2	-2	-3	1	50*
CCc1nc2ccccc2c(C(=O)OCc2nc3ccccc3c(=O)[nH]2)c1C	-12	17	-5	0	0	56*
